High-throughput results from PubChem.
Cruzain noTriton: inhibitors of Trypanosoma cruzi cruzain without detergent. purified cruzain, Z-FR-AMC fluorescence, no detergent. Potency, µM, without a hit: max response, negative = inhibition, hits mostly inhibitors. 200,000 tested, 2.3% active;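 note: plate controls were enzyme without inhibitor for no effect and buffer without enzyme for full effect; nearly all actives have a fitted effect of over 40% in size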
Target sequence (P25779 123-467 limits assumed): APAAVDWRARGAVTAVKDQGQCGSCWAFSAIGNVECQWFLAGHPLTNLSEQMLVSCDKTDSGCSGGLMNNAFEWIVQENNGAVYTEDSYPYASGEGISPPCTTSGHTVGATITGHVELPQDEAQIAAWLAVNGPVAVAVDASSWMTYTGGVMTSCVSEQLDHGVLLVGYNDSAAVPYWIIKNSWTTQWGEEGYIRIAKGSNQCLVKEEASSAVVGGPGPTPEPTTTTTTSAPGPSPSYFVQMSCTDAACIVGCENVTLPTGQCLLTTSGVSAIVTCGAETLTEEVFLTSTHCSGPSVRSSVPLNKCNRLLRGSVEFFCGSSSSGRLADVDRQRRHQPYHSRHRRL
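Detergent-free condition (0.00005% Triton X-100) in acetate buffer pH 5.5 with DTT. 1.5 nM enzyme and compound were pre-mixed 15 min, then 2 uM Z-FR-AMC substrate added; reaction progress from fluorescence change between first and third reads (60 s).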
Cruzain Triton: inhibitors of Trypanosoma cruzi cruzain with detergent; purified cruzain, Z-FR-AMC fluorescence, 0.01% Triton; 200,000 tested, 0.43% active; AID 1478; Potency, µM, without a hit: max response, negative = inhibition, hits mostly inhibitors;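 note: plate controls were neutral wells for no effect and buffer without enzyme for full effect; nearly all actives have a fitted effect of over 40% in size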
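Purified cruzain (1.5 nM final) was preincubated with compounds for 15 min at room temperature in 100 mM sodium acetate pH 5.5, 5 mM DTT, 0.01% Triton X-100. Reaction started with 2 uM Z-FR-AMC; AMC fluorescence change over 60 s gave activity.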
Starred values were filed as active, the others as inactive; u = inconclusive. Sampled rows, rich in hits. Any-hit rate of the full collection: about 2.4%. Calls come from the whole dose curve; as a rule, active = well fitted curve in the direction sought with a large enough effect; inconclusive = small, poorly fitted or top-dose-only effect, or another doubt; inactive = no such curve, though single readings can be large; an effect the other way counts as inactive or inconclusive. Potency is the fitted concentration of half-maximal effect.

SMILES	Cruzain noTriton	Cruzain Triton
C/C(=C\C[Si](C)(C)C)CCC=O	u	4%
Cn1c(=O)c(C(=O)c2ccccc2)nc2ccccc21	-7%	-2%
COc1ccccc1C(CC(=O)Nc1ccc(Cl)cc1)c1ccc(OC(C)C)cc1 (stereo unspecified)	3.2µM*	2%
COc1ccc(C2CC(=O)N3CN(c4ccccc4F)CSC3=C2C#N)cc1OC (stereo unspecified)	2%	1%
CCOC(=O)CSc1nc2sc(C)c(C)c2c(=O)n1N	-9%	-1%
CC(C)N(Cc1ccccc1)S(=O)(=O)c1n[nH]c(C(C)(C)C)n1	4%	1%
COc1cc2oc(=O)cc(-c3cccc(-c4ccc(C(F)(F)F)cc4)c3)c2c(OC)c1OC	-24%	0%
O=C(CN1C(=O)C2CC=CCC2C1=O)Nc1nnc(SCc2ccc(Cl)cc2)s1 (stereo unspecified)	-20%	-3%
COc1ccc(-c2noc(CSc3nnc(-c4ccc(Cl)cc4)n3C)n2)cc1OC	-2%	-7%
NN(CC(=O)O)CC(=O)O	0%	4%
C=CCn1c(-c2cccc(Cl)c2)n[nH]c1=S	12%	-6%
Cc1ccc(CNC(=O)c2ccc3c(c2)c(C)c(C)n3Cc2ccc(Cl)cc2)o1	u	-1%
Cc1c([N+](=O)[O-])cc(C(=O)Oc2ccc(Br)cc2C(=S)N2CCCCC2)cc1[N+](=O)[O-]	25µM*	-2%
C=CCN(CC=C)S(=O)(=O)c1ccc(NC(=S)NC(=O)/C=C/c2ccc(C)cc2)cc1	25µM*	-1%
O=C(Nc1cc(Sc2ccccn2)cc([N+](=O)[O-])c1)c1ccc(Cl)cc1	13µM*	4%
O=C(CC1N=C2c3ccccc3N=C(SCC(=O)Nc3cccc(C(F)(F)F)c3)N2C1=O)NCc1cccs1 (stereo unspecified)	10%	-9%
CCc1nnc(NC(=O)c2ccc(S(=O)(=O)N3CCCCCC3)cc2)s1	13µM*	4%
O=C(Nc1ccccc1-c1nc2ccccc2[nH]1)c1ccc(S(=O)(=O)N2CCCCC2)cc1	10µM*	-4%
Clc1nc(Cl)nc(N(c2ccccc2)c2ccccc2)n1	-10%	-2%
C[C@]12CC[C@H](O)CC1=CC[C@H]1[C@@H]2CC[C@@]2(C)C(N(CCO)CCO)CC[C@@H]12 (stereo partly specified)	-4%	10%
Cc1ccc(C)c(-c2ccc(=O)n(C(C)C(=O)Nc3ccccc3C(F)(F)F)n2)c1 (stereo unspecified)	u	-7%
CCOC(=O)c1scc(-c2ccc(C)cc2)c1S(=O)(=O)Nc1ccc(OC)c(Cl)c1	-2%	1%
Cc1ccc(CNc2oc(-c3ccco3)nc2S(=O)(=O)c2ccccc2)cc1	32µM*	u
Cc1ccc(N2C(=O)C3C(C2=O)C(C(=O)c2ccc(Cl)cc2)N2CCCC32)cc1 (stereo unspecified)	-4%	-12%
O=C1/C(=C/c2ccccc2O)SC(=S)N1Cc1cccnc1	-3%	-6%
SMILES	Cruzain noTriton	Cruzain Triton
NC(=O)Cn1c(=O)n(-c2ccc(F)c(Cl)c2)c(=O)c2sc3ccccc3c21	4%	9%
COc1cc(OC)c2c(-c3cccc(/C=C/c4ccc(F)cc4)c3)cc(=O)oc2c1	10µM*	3%
O=C(O)c1ccc(N2CCCCC2)cc1	0%	-6%
COc1ccc(-c2c(C#N)c(SCC(=O)Nc3ccc(C)c(C)c3)nc(C)c2C(=O)Nc2ccccc2)cc1OC	u	-2%
CCn1c2ccccc2c2cc(NC(=O)C3CCN(S(=O)(=O)c4cccs4)CC3)ccc21	u	2%
O=C(COC(=O)[C@H](Cc1ccccc1)NC(=O)c1cccs1)Nc1c(Cl)cccc1Cl	25µM*	16µM*
O=S(=O)(Nc1nc2ccccc2nc1N1CCc2ccccc2C1)c1ccc(Br)cc1	7.9µM*	-4%
COc1ccc(/C=N/NC(=O)c2nn(-c3ccccc3)c(=O)c3c(N)scc23)cc1	20µM*	-10%
O=C(Nc1ccc(O)c(-c2nc3ccccc3s2)c1)c1cc(=O)c2ccccc2o1	u	-14%
O=C(O)c1c[nH]c2c(ccc3[nH]cc(C(=O)O)c(=O)c32)c1=O	-1%	0%
COc1ccc(-c2c(C#N)c(SCC(=O)Nc3ccc(C)cc3)nc(C)c2C(=O)Nc2ccccc2)cc1	-17%	-2%
N#CCCn1c(SCC(=O)c2c[nH]c3ccccc23)nc2ccccc21	u	-6%
CC(C)[C@H](NC(=O)OC(C)(C)C)c1nnc(S(=O)(=O)Cc2c(F)cccc2Cl)o1	5µM*	3.5µM*
O=C(CSc1nc(O)cc(=O)[nH]1)Nc1ccc2c(c1)CCC2	16µM*	-11%
CCNC(=O)CC1C(=O)N(c2ccc(C)cc2)C(=O)N1Cc1ccc(C)cc1 (stereo unspecified)	-4%	1%
O=C(O)CNC(=O)/C(=C/c1ccco1)NC(=O)/C=C/c1ccccc1	2%	-6%
O=C(CNc1cccc(Cl)c1)c1ccc(Cl)cc1	32µM*	7%
COc1ccccc1-n1nc(-c2ccccc2)c2cnc3c(F)cc(F)cc3c21	10%	8%
O=C(Nc1cc(Cl)ccc1Cl)c1ccc(-c2ccccc2)cc1	-17%	-6%
Cc1nc(NC(=O)c2ccc(Cl)cc2)sc1-c1csc(Nc2cccc(F)c2)n1	10µM*	9%
CC1Cc2ccccc2N1c1ncnc2c1nnn2Cc1ccccc1Cl (stereo unspecified)	25µM*	-21%
COc1cccc(OC)c1C(=O)NC1C(=O)N2C1SC(C)(C)C2C(=O)O (stereo unspecified)	-9%	-7%
O=C(N/N=C/C=C/c1ccccc1)c1ccncc1	3%	-10%
COc1ccc(-n2nc3c(N4CCCC(C(=O)NCc5ccc(C)cc5)C4)nnc(C)c3c2C)cc1 (stereo unspecified)	-6%	-4%
Nc1ccc2nn(-c3cccc4ccccc34)nc2c1	u	-3%
SMILES	Cruzain noTriton	Cruzain Triton
CCOC(=O)CC1C(=O)NCCN1C(=O)c1cc2c(=O)n3ccccc3nc2s1 (stereo unspecified)	0%	22µM*
COc1ccccc1Nc1nc(-c2sc(NC(=O)C(C)(C)C)nc2C)cs1	-4%	-2%
COc1cc(NC(=O)COC(=O)CNS(=O)(=O)c2ccc(F)c(F)c2F)cc(OC)c1	25µM*	28µM*
CSc1ccc(CCNC(=O)C(C)n2nc(C)c3sc4ccccc4c3c2=O)cc1 (stereo unspecified)	-7%	-15%
Nc1nc(SCc2ccc([N+](=O)[O-])cc2)c2ncn([C@@H]3O[C@H](CO)[C@H](O)[C@H]3O)c2n1	4%	-4%
Cc1ccccc1C(=O)NC(=S)Nc1sc2c(c1C#N)CCC(C)C2 (stereo unspecified)	16µM*	2%
COc1ccc(/C=N/OC/C(O)=C(\C#N)c2nc3ccccc3[nH]2)cc1OC	-6%	-5%
CCOc1ccc(-c2cc(-c3nc(-c4ccc(C)cc4)no3)[nH]n2)cc1	1%	0%
Cc1ccc(N2C(=O)c3oc4cc(C)c(C)cc4c(=O)c3C2c2cccc(O)c2)nc1 (stereo unspecified)	2%	-2%
COc1cc(/C=C(\C#N)c2nc3ccccc3[nH]2)c([N+](=O)[O-])cc1OCc1ccccc1	32µM*	-5%
O=C(Nc1ccc(Cl)cc1)NC1CCCCC1	-2%	-1%
Cc1ccc2c(c1)C(=O)CCN2	2%	-1%
COc1cccc(CNS(=O)(=O)c2ccc(N3CCCCS3(=O)=O)cc2)c1	-1%	3%
COC(=O)c1cc(OC)c(OC)cc1NC(=O)CN1C(=O)c2ccccc2C1=O	u	2%
COc1cc(OC)c(/C=N/NC(N)=S)cc1Br	0.25µM*	0.18µM*
O=c1[nH]c(N/N=C/c2ccccc2Br)nnc1-c1ccccc1	13µM*	-11%
